Seven compounds from PubChem BioAssay (NCATS) can be followed below.

Unmarked numbers belong to inactive results. Records with an inconclusive call do not appear. The source made the active and inactive calls. Unless noted, the call rests on the fitted dose curve; in most records, active means well fitted curve in the direction sought with a large enough effect; inconclusive means small, poorly fitted or top-dose-only effect, or another doubt; inactive means no such curve, though single readings can be large; an effect the other way counts as inactive or inconclusive.

Experiment [1] has as its target Lysosomal acid glucosylceramidase (Homo sapiens) (UniProt P04062). In words: Glucocerebrosidase-p2 (AID 348; in the data active means potency below about 10 µM; further: potency means the concentration at half of the fitted maximal effect). The note with it: purified GBA, blue fluorogenic substrate, 40 min. Put shortly: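 Normal human glucocerebrosidase (0.2 nM) with blue fluorogenic substrate (80 uM final) in citrate/phosphate pH 5.9 with 10mM sodium taurocholate, 0.01% tween-20; 40 min RT, NaOH/glycine stop; fluorescence Ex 365/Em 440; AC50 from a titration from 0.6 nM upwards.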

Experiment [2] in a line: AP1 Signaling Pathway (AID 357; active means well fitted curve in either direction with a large enough effect, not every such curve was filed as active; further: on the % scale 0 is the no-effect control and ±100 the full control effect). The note with it: ME-180 AP-1-bla reporter, EGF-induced, beta-lactamase ratio, 5 h; at 7.69 µM (top of the series) unless noted. The procedure, abridged: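 AP-1-bla ME-180 cells with beta-lactamase reporter under AP-1 response element, stimulated with EC50 EGF; compounds titrated, 5 hours at 37 degrees Celsius. CCF4 read at 460/530 nm ratio; positive and negative modulators judged by AC50.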

Experiment [3] deals with Cytochrome P450 1A2 (Homo sapiens) (UniProt P05177). The experiment in a line: p450-cyp1a2 (AID 410; calls by dose curve; further: potency means the concentration at half of the fitted maximal effect). The note with it: recombinant CYP1A2, luciferin-ME demethylation, luminescence; series mostly up to 57 µM. Put shortly:
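O-Demethylation of luciferin 6' methyl ether by human CYP1A2 is monitored as luciferase luminescence. Substrate sits at Km (100uM); enzyme is 20nM. Values are scaled to 57 uM furafylline as maximal inhibition.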

Experiment [4] is described as follows: NFAT Signaling Pathway (AID 444; active means well fitted curve in either direction with a large enough effect, not every such curve was filed as active;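 further: carbachol stimulus at about its EC50 of 1 µM final; on the % scale 0 is the no-effect control and ±100 the full control effect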). The note with it: Jurkat NFAT-bla M1, carbachol, beta-lactamase ratio, 5 h; at 7.69 µM (top of the series) unless noted. The procedure, abridged:
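Jurkat cells with NFAT-driven β-lactamase reporter and co-expressed M1 receptor, stimulated with carbachol (final 1 uM, ~EC50), compound titration, 5 h at 37 °C. CCF4 loaded 1 h at RT; 460/530 nm ratio gave %activity and AC50.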

The nature of experiment [5]: Stat Signaling Pathway (AID 446; active means well fitted curve in either direction with a large enough effect, not every such curve was filed as active;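 further: ME-180 cervical cancer cells given 40 pM IL-6 alongside compound; SIE-controlled beta-lactamase reporter measured as 460/530 nm FRET emission ratio; on the % scale 0 is the no-effect control and ±100 the full control effect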). The note with it: ME-180 (cervical carcinoma) SIE beta-lactamase reporter, IL-6 stimulated, 5 h; at 7.69 µM (top of the series) unless noted. Put shortly:
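FRET read-out (405 nm excitation, 460/530 nm emission) of a beta-lactamase reporter under a STAT-inducible element in ME-180 cervical carcinoma cells. Cells with compound receive 40 pM IL-6 for 5 h. Values are normalised to AC90 stimulation and AC90 JAK-inhibitor controls.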

Experiment [6] addresses Glucocorticoid receptor (Homo sapiens) (UniProt P04150). In words: GR-GFP Redistribution (AID 450;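 active means compounds whose dose series gives a full or clear partial fitted curve of increased nuclear translocation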; further: potency means the concentration at half of the fitted maximal effect). The note with it: U2OS GR-GFP nuclear translocation, laser cytometry, 2 h.
The target is the same in experiment [7]. The experiment in a line: GR-EFC Redistribution (AID 451; calls by dose curve; further: potency means the concentration at half of the fitted maximal effect). The note with it: CHO-K1 GR-EFC translocation, beta-gal luminescence, 2 h. The procedure, abridged: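 CHO-K1 cells expressing nuclear EA and GR-ED fragments of b-gal; compounds titrated up to 46 uM final, 2 h at 37 C. GR nuclear translocation read as complemented b-gal luminescence after 1 h RT detection.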

The target of experiment [8] is Mitogen-activated protein kinase 10 (Mus musculus) (UniProt Q61831). In words: JNK3 AlphaScreen Assay (AID 530; active means well fitted curve in either direction with a large enough effect, not every such curve was filed as active;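 further: kinase came from lysate of stimulated human HepG2 cells; signal reports phosphorylation of biotinylated GST-cJun 1-79 at Ser73 with 10 µM ATP; on the % scale 0 is the no-effect control and ±100 the full control effect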). The note with it: JNK3 lysate, c-Jun phosphorylation; series mostly up to 57.1 µM. Put shortly:
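Activity was read by AlphaScreen after JNK3-containing HepG2 lysate (cytokine pre-activated) phosphorylated biotinylated GST-cJun with 10 uM ATP at room temperature. Phospho-Ser73 cJun antibody with Protein-A acceptor beads provided detection.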
Background: In Alpha technology, singlet oxygen from a donor bead excites a nearby acceptor bead.

Experiment [9] addresses 3',5'-cyclic-AMP phosphodiesterase 4B (Homo sapiens) (UniProt Q07343). In words: qHTS Assay for Inhibitors of PDE-IV (AID 607; active means well fitted activation curve with a large enough effect in the main read-out, with a control signal flat, not every such curve was filed as active; further: % of control where 0% means no effect). The note with it: HEK293 ACTOne CNG channel cells, membrane potential fluorescence; series mostly up to 22.9 µM. The procedure, abridged:
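Cell-based read-out of cAMP via a modified cyclic nucleotide-gated channel and membrane potential dye (535/590 nm) in HEK293 cells expressing PDE4 endogenously. Compounds tested up to 22.9 uM final; 100 uM RO 20-1724 reference.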

The target in experiment [10] is Cytochrome P450 3A4 (Homo sapiens) (UniProt P08684). In words: qHTS Assay for Inhibitors and Substrates of Cytochrome P450 3A4 (AID 884). Further: potency means the concentration at half of the fitted maximal effect; nearly all actives have a fitted effect of over 50% in size. The note with it: recombinant CYP3A4, Luciferin-PPXE luminescence; series mostly up to 57.1 µM. Put shortly:
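Luminescent readout of luciferin produced by CYP3A4 (20 nM) dealkylation of Luciferin-PPXE, 25 uM (its KM). NADPH-driven reaction ran 60 min at RT after 10 min compound preincubation; data scaled to 57 uM ketoconazole as 100% inhibition.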

For experiment [11] the target is unchanged. The experiment in a line: qHTS Assay for Activators of Cytochrome P450 3A4 (AID 885). Further: nearly all actives have a fitted effect of over 65% in size. The note with it: recombinant CYP3A4, Luciferin-PPXE luminescence, 60 min; series mostly up to 57.1 µM. The procedure, abridged: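 Luminescent readout of luciferin formed from 25 uM Luciferin-PPXE (KM level) by 20 nM CYP3A4 in 200 mM KPO4, with 60 min NADPH-driven reaction at room temperature after 10 min compound exposure. Ketoconazole (57 uM) defined 100% inhibition.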
Background: Quantitative high-throughput screening tests each substance at several concentrations.

In experiment [12] the target is Cytochrome P450 2C19 (Homo sapiens) (UniProt P33261). In words: qHTS Assay for Inhibitors and Substrates of Cytochrome P450 2C19 (AID 899). Further: potency means the concentration at half of the fitted maximal effect; nearly all actives have a fitted effect of over 60% in size. The note with it: recombinant CYP2C19, luciferin-H EGE luminescence; series mostly up to 57.1 µM. Put shortly:
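Luminescent read-out of luciferin formed from Luciferin-H EGE (10uM, equal to KM). Enzyme 5nM in 50mM KPO4; compound added, 10 min at 37C, then NADPH regenerating system for 60 min at 37C. Full inhibition defined by 57uM ketoconazole.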

For experiment [13], the target named is Dual specificity protein kinase CLK4 (Homo sapiens) (UniProt Q9HAZ1). The experiment in a line: qHTS Assay for Inhibitors of CDC-like Kinase 4 (Kinase-Glo Assay) (AID 1770). Further: nearly all actives have a fitted effect of over 65% in size. Further: potency means the concentration at half of the fitted maximal effect. The note with it: recombinant Clk4, Kinase-Glo ATP depletion luminescence; series mostly up to 66.7 µM. The procedure, abridged: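 25 nM Clk4 with 100 uM RS repeat peptide and 1 uM ATP (final) in Tris pH7.5, 10 mM MgCl2, 4.5 h at room temperature. Remaining ATP measured by Kinase-Glo luciferase luminescence.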

Experiment [14] shares this target. In words: qHTS Assay for Inhibitors of CDC-like Kinase 4 (ADP-Glo Assay) (AID 1771). Further: nearly all actives have a fitted effect of over 70% in size. Further: potency means the concentration at half of the fitted maximal effect. The note with it: recombinant CLK4, ADP-Glo luminescence; series mostly up to 80 µM. The procedure, abridged:
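Compounds are pin-transferred onto substrate mix (100 uM RS peptide, 1 uM ATP), then 25 nM Clk4 is added. After 1 hr at room temperature, ADP-Glo reagent runs 45 min, detection reagent 30 min, then luminescence is read.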

Experiment [15] has as its target Ubiquitin carboxyl-terminal hydrolase 1 (Homo sapiens) (UniProt O94782). The experiment in a line: Inhibitors of USP1/UAF1: Pilot qHTS (AID 504865).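 Further: rhodamine fluorescence freed from ubiquitin-rhodamine substrate followed over time; top concentration of the series differs between compounds; on the % scale 0 is the no-effect control and ±100 the full control effect; nearly all actives have a fitted effect of over 35% in size.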 The note with it: purified USP1/UAF1, Ub-rhodamine cleavage fluorescence; series mostly up to 54.9 µM. The procedure, abridged: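 USP1/UAF1 complex at 1 nM preincubated 15 min at room temperature with compound, then Ub-Rho substrate added at 150 nM final. Fluorescence (480/540 nm) read kinetically in 50 mM HEPES pH 7.8, 0.5 mM EDTA, 1 mM TCEP, 0.1 mg/ml BSA, 0.01% Tween-20.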

Experiment [16] can be described thus: Primary qHTS for small molecule stabilizers of the endoplasmic reticulum resident proteome: Secreted ER Calcium Modulated Protein (SERCaMP) assay (AID 1508630). Further: on the % scale 0 is the no-effect control and ±100 the full control effect. The note with it: SH-SY5Y GLuc-SERCaMP (Gaussia luciferase released on ER calcium loss) secretion, thapsigargin, luminescence; series mostly up to 38.4 µM. Put shortly:
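The SH-SY5Y reporter protocol was run at 3 concentrations up to 38.3 uM (primary) or 11 concentrations (follow-up): 16 h compound, 100 nM thapsigargin for 4 h, then extracellular luciferase luminescence.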

The target in experiment [17] is Dual specificity protein kinase CLK4 (Homo sapiens) (UniProt Q9HAZ1). The experiment in a line: qHTS Assay for Inhibitors of CDC-like Kinase 4 (ADP-FP Assay) (AID 1795). Further: on the % scale 0 is the no-effect control and ±100 the full control effect; nearly all actives have a fitted effect of over 60% in size. The note with it: Transcreener ADP fluorescence polarization; series mostly up to 50 µM. Put shortly: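 Recombinant Clk4 (6.25 nM) phosphorylated 100 uM RS repeat peptide with 1 uM ATP in 25 mM Tris pH 7.5, 10 mM MgCl2, 0.5 mM EGTA, 2.5 mM DTT, 0.01% Triton X-100 for 1 h. ADP was detected by Transcreener ADP2 competitive fluorescence polarization after 30 min at room temperature.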

Chain of Dual specificity protein kinase CLK4 (Homo sapiens) (Q9HAZ1 whole entry, looked up): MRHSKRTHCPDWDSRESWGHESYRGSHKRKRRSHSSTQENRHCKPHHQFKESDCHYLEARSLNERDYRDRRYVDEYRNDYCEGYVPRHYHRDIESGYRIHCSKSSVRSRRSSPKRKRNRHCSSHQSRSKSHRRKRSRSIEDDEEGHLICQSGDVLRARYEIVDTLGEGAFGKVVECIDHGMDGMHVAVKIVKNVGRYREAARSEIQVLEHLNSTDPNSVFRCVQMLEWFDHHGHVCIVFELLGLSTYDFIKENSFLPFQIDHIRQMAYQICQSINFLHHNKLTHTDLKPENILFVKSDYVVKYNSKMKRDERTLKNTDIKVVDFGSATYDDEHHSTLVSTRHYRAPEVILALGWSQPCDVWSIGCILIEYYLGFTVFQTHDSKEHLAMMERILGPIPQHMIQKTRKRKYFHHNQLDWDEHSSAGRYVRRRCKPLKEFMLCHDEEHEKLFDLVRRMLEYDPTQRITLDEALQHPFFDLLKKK
Chain of Cytochrome P450 2C19 (Homo sapiens) (P33261 whole entry, looked up): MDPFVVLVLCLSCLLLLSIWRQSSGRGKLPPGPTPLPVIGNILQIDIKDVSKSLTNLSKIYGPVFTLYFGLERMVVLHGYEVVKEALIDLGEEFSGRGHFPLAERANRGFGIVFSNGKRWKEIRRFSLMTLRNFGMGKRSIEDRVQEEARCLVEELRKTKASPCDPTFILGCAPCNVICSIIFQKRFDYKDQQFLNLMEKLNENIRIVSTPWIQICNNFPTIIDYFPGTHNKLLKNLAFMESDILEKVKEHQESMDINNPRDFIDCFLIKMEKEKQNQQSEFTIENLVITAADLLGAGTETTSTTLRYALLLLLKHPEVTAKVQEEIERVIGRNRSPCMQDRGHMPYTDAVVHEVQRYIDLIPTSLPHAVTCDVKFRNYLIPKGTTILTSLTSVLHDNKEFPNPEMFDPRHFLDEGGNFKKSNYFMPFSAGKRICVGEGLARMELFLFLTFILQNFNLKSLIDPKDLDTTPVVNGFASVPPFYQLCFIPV
Chain of Cytochrome P450 3A4 (Homo sapiens) (P08684 whole entry, looked up): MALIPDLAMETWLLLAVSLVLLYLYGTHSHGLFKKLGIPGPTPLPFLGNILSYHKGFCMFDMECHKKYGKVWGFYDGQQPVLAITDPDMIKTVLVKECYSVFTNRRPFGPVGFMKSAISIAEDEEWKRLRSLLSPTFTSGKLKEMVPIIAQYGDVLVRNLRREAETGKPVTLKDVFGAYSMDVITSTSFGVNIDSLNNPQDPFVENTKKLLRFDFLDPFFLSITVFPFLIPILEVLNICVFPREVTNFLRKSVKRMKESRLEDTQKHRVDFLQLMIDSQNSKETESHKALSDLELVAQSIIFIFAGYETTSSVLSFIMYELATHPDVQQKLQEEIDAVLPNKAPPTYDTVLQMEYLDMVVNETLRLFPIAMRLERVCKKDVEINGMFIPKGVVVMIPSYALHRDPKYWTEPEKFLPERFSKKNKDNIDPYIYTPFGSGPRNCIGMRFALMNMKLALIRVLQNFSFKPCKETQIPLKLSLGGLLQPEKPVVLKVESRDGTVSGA
Chain of Glucocorticoid receptor (Homo sapiens) (P04150 whole entry, looked up, the tested form may be a part): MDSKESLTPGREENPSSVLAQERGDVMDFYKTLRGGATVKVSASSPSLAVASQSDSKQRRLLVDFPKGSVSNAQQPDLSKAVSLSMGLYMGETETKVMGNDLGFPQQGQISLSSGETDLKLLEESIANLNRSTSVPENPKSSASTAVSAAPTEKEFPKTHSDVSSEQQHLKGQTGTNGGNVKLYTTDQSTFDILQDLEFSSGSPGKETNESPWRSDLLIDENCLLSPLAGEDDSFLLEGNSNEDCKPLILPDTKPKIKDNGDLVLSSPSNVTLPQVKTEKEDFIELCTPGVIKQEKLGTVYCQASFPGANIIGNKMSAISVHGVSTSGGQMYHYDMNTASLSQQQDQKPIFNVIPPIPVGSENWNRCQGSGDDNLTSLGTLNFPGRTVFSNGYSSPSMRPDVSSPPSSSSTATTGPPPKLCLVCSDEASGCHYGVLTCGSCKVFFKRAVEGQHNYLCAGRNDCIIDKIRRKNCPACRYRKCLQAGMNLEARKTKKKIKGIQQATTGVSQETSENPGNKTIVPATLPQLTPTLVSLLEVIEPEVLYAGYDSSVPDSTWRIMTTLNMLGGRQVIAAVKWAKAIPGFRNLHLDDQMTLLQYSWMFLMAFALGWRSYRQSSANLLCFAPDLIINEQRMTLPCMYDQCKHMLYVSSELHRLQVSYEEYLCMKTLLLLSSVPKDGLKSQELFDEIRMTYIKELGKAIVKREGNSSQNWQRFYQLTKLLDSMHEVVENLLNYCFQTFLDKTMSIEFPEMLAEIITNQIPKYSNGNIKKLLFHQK
Chain of Ubiquitin carboxyl-terminal hydrolase 1 (Homo sapiens) (O94782 whole entry, looked up): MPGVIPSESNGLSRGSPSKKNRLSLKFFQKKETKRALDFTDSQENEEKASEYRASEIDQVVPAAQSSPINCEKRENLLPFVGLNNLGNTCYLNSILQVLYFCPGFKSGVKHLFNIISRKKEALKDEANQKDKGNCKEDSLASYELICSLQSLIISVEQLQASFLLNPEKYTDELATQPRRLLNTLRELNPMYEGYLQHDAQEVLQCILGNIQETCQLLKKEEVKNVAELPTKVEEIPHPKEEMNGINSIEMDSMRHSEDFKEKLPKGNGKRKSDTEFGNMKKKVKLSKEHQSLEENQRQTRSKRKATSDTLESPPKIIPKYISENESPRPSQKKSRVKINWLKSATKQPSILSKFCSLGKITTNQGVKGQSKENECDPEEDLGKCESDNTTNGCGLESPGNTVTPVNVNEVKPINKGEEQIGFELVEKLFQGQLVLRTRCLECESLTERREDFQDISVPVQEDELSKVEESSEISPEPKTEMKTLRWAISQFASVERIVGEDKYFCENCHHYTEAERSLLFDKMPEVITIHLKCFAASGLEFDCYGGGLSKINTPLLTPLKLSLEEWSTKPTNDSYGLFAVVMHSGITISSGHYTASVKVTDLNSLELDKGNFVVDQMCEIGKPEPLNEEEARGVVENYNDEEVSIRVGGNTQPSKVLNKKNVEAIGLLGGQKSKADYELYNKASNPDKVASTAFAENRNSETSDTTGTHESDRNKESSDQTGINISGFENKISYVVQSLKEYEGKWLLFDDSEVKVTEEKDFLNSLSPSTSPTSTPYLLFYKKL
Chain of Lysosomal acid glucosylceramidase (Homo sapiens) (P04062 whole entry, looked up): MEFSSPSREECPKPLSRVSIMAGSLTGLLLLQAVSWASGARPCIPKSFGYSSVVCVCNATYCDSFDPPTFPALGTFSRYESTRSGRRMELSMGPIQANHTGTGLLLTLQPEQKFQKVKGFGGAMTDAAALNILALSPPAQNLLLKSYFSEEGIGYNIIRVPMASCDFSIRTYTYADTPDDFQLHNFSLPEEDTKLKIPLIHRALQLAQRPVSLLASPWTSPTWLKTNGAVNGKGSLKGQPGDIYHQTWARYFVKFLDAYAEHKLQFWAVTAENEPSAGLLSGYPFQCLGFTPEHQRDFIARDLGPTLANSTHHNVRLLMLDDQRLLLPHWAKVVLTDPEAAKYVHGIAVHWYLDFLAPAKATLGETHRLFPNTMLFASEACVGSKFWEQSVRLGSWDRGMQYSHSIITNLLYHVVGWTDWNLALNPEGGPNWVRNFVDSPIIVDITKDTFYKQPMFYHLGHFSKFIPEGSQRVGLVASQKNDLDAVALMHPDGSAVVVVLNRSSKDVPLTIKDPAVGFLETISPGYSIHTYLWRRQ
Chain of 3',5'-cyclic-AMP phosphodiesterase 4B (Homo sapiens) (Q07343 whole entry, looked up): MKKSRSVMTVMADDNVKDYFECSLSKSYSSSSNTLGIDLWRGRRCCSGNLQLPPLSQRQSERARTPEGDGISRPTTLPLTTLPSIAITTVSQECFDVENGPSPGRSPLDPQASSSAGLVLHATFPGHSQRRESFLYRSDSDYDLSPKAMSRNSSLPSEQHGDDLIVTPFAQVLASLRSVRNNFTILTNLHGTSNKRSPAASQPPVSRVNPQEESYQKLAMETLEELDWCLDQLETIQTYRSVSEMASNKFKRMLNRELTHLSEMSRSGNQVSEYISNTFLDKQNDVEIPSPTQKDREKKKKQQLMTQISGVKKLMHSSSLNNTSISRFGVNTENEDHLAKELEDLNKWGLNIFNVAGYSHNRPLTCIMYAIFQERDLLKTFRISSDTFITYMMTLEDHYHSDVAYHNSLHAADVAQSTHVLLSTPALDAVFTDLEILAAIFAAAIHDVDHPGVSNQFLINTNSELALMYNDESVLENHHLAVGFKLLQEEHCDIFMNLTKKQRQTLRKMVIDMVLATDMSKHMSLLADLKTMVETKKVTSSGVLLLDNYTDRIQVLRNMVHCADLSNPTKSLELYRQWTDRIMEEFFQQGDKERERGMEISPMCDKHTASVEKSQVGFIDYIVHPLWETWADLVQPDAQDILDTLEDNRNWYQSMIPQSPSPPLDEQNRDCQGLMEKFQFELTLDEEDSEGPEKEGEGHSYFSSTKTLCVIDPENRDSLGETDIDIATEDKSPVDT
Chain of Cytochrome P450 1A2 (Homo sapiens) (P05177 whole entry, looked up): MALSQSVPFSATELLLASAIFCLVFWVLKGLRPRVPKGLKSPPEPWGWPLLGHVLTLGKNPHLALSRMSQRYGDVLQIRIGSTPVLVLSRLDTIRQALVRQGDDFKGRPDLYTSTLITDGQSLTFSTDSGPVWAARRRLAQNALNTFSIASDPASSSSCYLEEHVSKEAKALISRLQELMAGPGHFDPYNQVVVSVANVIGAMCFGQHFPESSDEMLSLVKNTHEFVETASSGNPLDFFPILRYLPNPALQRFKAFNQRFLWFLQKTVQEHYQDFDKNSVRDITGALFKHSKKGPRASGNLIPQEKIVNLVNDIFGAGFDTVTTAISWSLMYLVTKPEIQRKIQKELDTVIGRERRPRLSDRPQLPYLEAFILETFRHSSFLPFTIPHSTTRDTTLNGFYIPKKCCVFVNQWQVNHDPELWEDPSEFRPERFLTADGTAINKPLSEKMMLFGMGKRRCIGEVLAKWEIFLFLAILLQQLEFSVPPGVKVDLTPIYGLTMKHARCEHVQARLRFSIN

On to `CN(C)c1ccc(-c2cncnc2-n2ccnc2)cc1`, for which the Potency is above 11.4 µM in experiment [1]; 2.51 µM (active) in experiment [3]; above 46 µM in experiment [6]; above 46 µM in experiment [7]; 2.51 µM (active) in [10]; 3.98 µM (active) in [12]. Further, the Potency was 14.1 µM (active) in experiment [13] and 25.1 µM (active) in experiment [14]. Also, the activity change, negative = inhibition in experiment [2] is -3.44%; in experiment [4], 4.48%. In experiment [5], the activity, negative = inhibition was 10.2%. Also, the Potency entry in experiment [8], in experiment [9], in [11] and in experiment [15] was “inactive” in each case. The result in [16] was inactive.
Consider `COc1ccccc1-c1cc(NCc2cccs2)ncn1`, for which the Potency in experiment [1] was above 11.4 µM; in experiment [3], 1.58 µM (active); in experiment [6], above 46 µM; in experiment [7], above 46 µM; in [13], 14.1 µM (active); in [14], 14.1 µM (active). In addition, the activity change, negative = inhibition in experiment [2] is 0.573%; in experiment [4] it was 9.61%. Also, in experiment [5], the activity, negative = inhibition was -5.58%. Moreover, the Potency result in experiment [8], in [9], in experiment [11] and in [15] was “inactive” in each case. Also, the outcome in experiment [16] was inactive.
Consider `COc1cccc(Cn2c(=O)c(-c3cccc(C#N)c3)nc3cnc(N4CCOCC4)nc32)c1`, for which the activity change, negative = inhibition in [2] is 0.3%; in experiment [4], 0.194%. Further, the activity, negative = inhibition in experiment [5] was 18.9%. Moreover, the Potency is above 9.22 µM in experiment [6] and above 46 µM in experiment [7]. Moreover, the Potency entry in experiment [8], in [9], in experiment [13], in experiment [14], in [17] and in experiment [15] was “inactive” each time. The outcome in experiment [16] was inactive.
In the case of `COc1ccc2[nH]cc(CCNc3ccnc(-c4ccc(N(C)C)cc4)n3)c2c1`, the activity change, negative = inhibition in [2] was 11.2%. In addition, the Potency is 0.631 µM (active) in [3]; above 46 µM in experiment [6]; above 46 µM in [7]; 5.01 µM (active) in experiment [10]; 6.31 µM (active) in experiment [12]; 15.8 µM (active) in [13]. In addition, the Potency in experiment [14] was 14.1 µM (active). Further, the Potency result in [9], in experiment [11], in experiment [17] and in experiment [15] was “inactive” each time. In experiment [16], the outcome was inactive.
With `COc1cccc(-c2nc(NCc3ccccc3OC)c3ccccc3n2)c1`, in experiment [2], the activity change, negative = inhibition was 9.52%. Besides, the Potency in experiment [3] is 0.631 µM (active); in experiment [6], above 46 µM; in [7], above 46 µM; in [10], 3.98 µM (active); in experiment [12], 7.94 µM (active). The activity, negative = inhibition in [5] is -9.86%. The Potency entry in [8], in experiment [11], in experiment [13], in [14], in experiment [17] and in experiment [15] was “inactive” in each case. The result in [16] was inactive.
Consider `CN(Cc1ccco1)c1ncncc1-c1ccccc1C(F)(F)F`, for which, in experiment [2], the activity change, negative = inhibition is 13.8%. Besides, the Potency in [3] is 12.6 µM (active); in experiment [6] it was above 46 µM; in experiment [7] it was above 46 µM; in experiment [10], 1.26 µM (active); in experiment [12], 3.98 µM (active). Moreover, the activity, negative = inhibition in [5] is -2.15%. The Potency result in experiment [8], in experiment [9], in experiment [11], in experiment [13], in experiment [14] and in [17] was “inactive” throughout. The Potency entry in experiment [15] was “inactive”. The outcome in experiment [16] was inactive.
Regarding `Cc1noc(C)c1-c1nccc(NCc2cccs2)n1`, the Potency in [1] was above 11.4 µM; in [3], 0.501 µM (active); in [6], above 46 µM; in experiment [7], above 46 µM; in experiment [13] it was 22.4 µM (active); in [14], 35.5 µM (active). Besides, the activity change, negative = inhibition is 3.65% in experiment [2] and -16.6% in experiment [4]. Also, the activity, negative = inhibition in experiment [5] is 2.65%. For the same compound, the Potency entry in experiment [8] and in experiment [11] was “inactive” in each case. In addition, in experiment [16], the outcome was inactive.
